High-throughput results as filed in PubChem BioAssay.
Shiga toxin inh = inhibitors of Shiga toxin in Vero cells; 290,000 tested, 9.2% active; Vero cells, Shiga toxin protein synthesis inhibition reporter; AID 2315; inhibition, % at 38.7 µM; in the data active = inhibition mostly above about 28%, no sharp cut-off; inactive = mostly below about 43%; note: 0% is about no effect
CHX counter = affects cycloheximide protein synthesis inhibition readout, counter-screen; cell reporter, cycloheximide protein synthesis inhibition counterscreen; max response, %; 300,000 tested, 12% active; in the data active = max response mostly above about 13%, no sharp cut-off; inactive = mostly below about 14%; note: read at 38.3 µM for the half of the compounds with a filed dose; 0% is about no effect
AMA1-RON2 inh = AMA1-RON2 (P. falciparum) interaction inhibition; AID 720542; 360,000 tested, 0.2% active; Potency, µM (series often up to 58.2 µM), without a hit: top-dose activity change, negative = inhibition, actives largely listed as inhibitors; AlphaScreen AMA1-biotinylated RON2 peptide binding;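 note: potency is the fitted concentration of half-maximal effect; 0% = vehicle wells and -100% = peptide control; nearly all actives have a fitted effect of over 45% in size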
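AMA1 (3D7) with his tag at 25 nM final met compounds first, then biotinylated RON2 peptide at 25 nM; detection used donor plus acceptor beads, 10 µg/mL apiece, read by AlphaScreen after 30 min at room temperature.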
Pf growth 48h = P. falciparum growth inhibition at 48 hours (one generation). P. falciparum luciferase growth in erythrocytes, 48 h. Potency, µM (highest dose often 28.7 µM), inactives show top-dose activity change, negative = inhibition, most hits filed as inhibitors. 310,000 tested, 5.9% active. AID 504832; note: potency is the fitted concentration of half-maximal effect; % is set by controls: 0 for no effect and ±100 for the full control effect
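In quantitative HTS format, infected erythrocytes bearing luciferase-reporter parasites were treated for a single generation at 37 C. Luminescence after adding detection reagent served as the growth measure.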
HCV inhibitor = blocks hepatitis C virus. Potency, µM (top dose mostly 41.8 µM), without a hit: top-dose activity change, negative = inhibition, hits mostly inhibitors. 340,000 tested, 3.4% active. Huh7.5.1 HCVcc-Cre infection, luciferase reporter, 44 h; note: potency is the fitted concentration of half-maximal effect; % is set by controls: 0 for no effect and ±100 for the full control effect
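Infectious HCV cell culture screen: compound-treated cells (1,000/well, pre-plated 4 h) are infected with HCVcc-Cre at roughly 0.5 moi and grown 44 h. Infection is quantified by luciferase signal after 15 min substrate incubation at room temperature.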
Pf growth 96h = P. falciparum growth inhibition at 96 hour, primary screen for plastid delayed-death inhibitors | P. falciparum luciferase reporter growth, 96 h | Potency, µM (series often up to 28.7 µM), inactives show at the highest dose activity change, negative = inhibition, most hits filed as inhibitors | 320,000 tested, 6.9% active | AID 504834; note: potency is the fitted concentration of half-maximal effect; % is set by controls: 0 for no effect and ±100 for the full control effect
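Luminescence readout: decreased luciferase signal marks inhibited growth of reporter-expressing P. falciparum in infected red cells (2% hematocrit, 0.05% parasitemia final), exposed to compound two generations (96 h, 37 C, 5% CO2).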
Active calls of the source: *; ? = inconclusive; . = not tested or not shown. The list is not random: actives were taken first. Their share in the collection is about 21%. Unless noted, calls come from the whole dose curve; as a rule, active = well fitted curve in the direction sought with a large enough effect; inconclusive = small, poorly fitted or top-dose-only effect, or another doubt; inactive = no such curve, though single readings can be large; an effect the other way counts as inactive or inconclusive.

SMILES	Shiga toxin inh	CHX counter	AMA1-RON2 inh	Pf growth 48h	HCV inhibitor	Pf growth 96h
COc1ccc(-c2ccc(CO)o2)cc1N	55*	31*	-2%	112%	-12%	79%
CC1CCC2(CC1)NC(=O)N(CC(=O)N1CCOCC1)C2=O (centres undefined)	.	.	3%	.	0%	.
O=C(O)CCCC(=O)N1N=C(c2ccccc2)CC1c1ccc2nccnc2c1 (centres undefined)	-2	8	-8%	14%	4%	3.7µM*
Cc1cc(C)c(S(=O)(=O)N(C)CC(=O)N2CCCC2)c(C)c1	.	.	-7%	.	.	.
Cc1ccc(CNC(=O)C2CCC(CNS(=O)(=O)c3cccs3)CC2)cc1 (centres undefined)	-7	-1	5%	4%	-9%	86%
CC(C)[C@H](NC(=O)OC(C)(C)C)C(=O)N1CCC(C(=O)N[C@@H](C)C(=O)Nc2ccc(F)cc2)CC1	33	-2	20%	-13%	17%	0%
CCCC1=Nc2cc(C(=O)N3CCCC3)ccc2Sc2ccc(C)cc21	-10	-3	-17%	12µM*	-22%	6%
CC1=C/C(=N\NC(=S)Nc2cccnc2)CC(C)(C)C1	18	11	14%	?	-14%	2.9µM*
CCCCn1c(N)c(N(CC(C)C)C(=O)C2CC(=O)N(c3ccc(CC)cc3)C2)c(=O)[nH]c1=O (centres undefined)	.	.	-3%	?	5%	-15%
COc1cccc(-c2ccc(-c3noc(-c4cccs4)n3)c(OC)n2)c1	-24	-4	-23%	2%	-1%	30%
CC(=O)Nc1ccc(CN2CCCC(C(=O)c3ccc(C(F)(F)F)cc3)C2)cc1 (centres undefined)	-9	2	-10%	?	?	15%
CC1CCN(C(=O)CSc2nnc(-c3cccs3)o2)CC1	63*	45*	-16%	19%	-1%	?
COC(=O)[C@@H]1Cc2c([nH]c3ccccc23)C(C)(C)N1C(=O)CCl	18	18	-6%	12µM*	1µM*	?
CN(C)C(=O)c1ccc(NC(=O)c2cccc(S(=O)(=O)N3CCCc4ccccc43)c2)cc1	.	.	-1%	5.2µM*	?	9.3µM*
O=C(O)CC1S/C(=N/N=C/C2CC=CCC2)NC1=O (centres undefined)	6	-3	80%	4%	18%	5.9µM*
COC(=O)[C@]12CCCCC=C1N(Cc1ccco1)C(=O)[C@H](CC(=O)NCCCN1CCCC1=O)C2	.	.	8%	.	.	.
Cc1cccnc1NC(=O)c1ccc(S(=O)(=O)NCc2ccco2)cc1	.	.	-4%	22%	8%	31%
Cc1ccccc1C(=O)NNc1ccc([N+](=O)[O-])cc1	-3	-1	0%	31%	26%	40%
CCCNC(=O)Cn1cnc2sc(C(=O)N3CCN(CCC)CC3)c(C)c2c1=O	-2	-8	8%	-1%	6%	0.37µM*
CCOC(=O)C1(C)CCCN1C(=O)c1ccc(OC)c(F)c1 (centres undefined)	.	.	32%	.	.	.
O=[N+]([O-])c1ccc(CN2CCN(c3nc4ccccc4s3)CC2)cc1	24	12*	2%	29%	18%	?
Cc1cc(N(C)C)ccc1N=Nc1ccc2ncccc2c1	95*	52*	11µM*	-21%	?	?
CCC(C)(C)NC(=O)C(c1ccc(C)cc1)N(Cc1cccs1)C(=O)c1ccc2c(c1)OCCO2 (centres undefined)	-14	-2	-19%	?	-19%	12µM*
Cc1ccc(OCCN2C(=O)c3ccccc3C2=O)cc1	108*	31*	16%	.	19%	73%
O=C(NCCCN1CCC(Cc2ccccc2)CC1)c1ccc2nc(N3CCOCC3)sc2c1	-3	-1	5%	10µM*	10µM*	?
O=C(Nc1cccc([N+](=O)[O-])c1)c1[nH]ncc1Cl	97*	62*	26%	315%	-4%	362%
Cc1ccnc(NC(=O)CCc2c[nH]c3ccccc23)c1	91*	40*	14%	100%	?	86%
